# NALP1 yeast inh – NALP1 inflammasome inhibitors in reconstituted yeast, colorimetric, S. cerevisiae, triplicate retest; S. cerevisiae NALP1/ASC/caspase-1 growth, X-gal OD620, 72 h; inhibition, % at 10 µM; AID 2071, 2009; hit rate 0.61% among 280,000; in the data active = inhibition mostly above about 24%, no sharp cut-off; inactive = mostly below about 32%
# NLRP3 yeast inh – NALP3 inflammasome inhibitors in reconstituted yeast, primary screen, luminescence, uHTS; inhibition, % at 10 µM; Yeast reconstituted NLRP3/ASC/caspase-1, beta-gal luminescence, 24 h; hit rate 0.39% among 330,000;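 active = inhibition of 50% or more; inactive = inhibition below 50%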;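 note: plate controls were induced DMSO wells for no effect and uninduced yeast grown without galactose for full effect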
# tim10-1 inh – growth inhibitors of tim10-1 mutant yeast, primary screen, luminescence, uHTS | S. cerevisiae tim10-1 ts strain growth, BacTiter-Glo, 24 h | hit rate 2.2% among 330,000 | inhibition, % at 20 µM | AID 463190, 2010;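 active = inhibition of at least 40%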;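 note: mutant grown at 25 °C; 0% = DMSO wells with yeast and 100% = wells holding no yeast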
# TIM10 inh – growth inhibitors of isogenic TIM10 control yeast, primary screen, counter-screen for tim10-1 yeast inhibitor project, luminescence, uHTS; S. cerevisiae TIM10 strain growth, BacTiter-Glo luminescence, 24 h; inhibition, % at 10 µM; hit rate 1.4% among 330,000; AID 463195, 2010;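 active = inhibition of 40% or more at the single tested concentration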;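 note: wild-type TIM10 isogenic control strain grown at permissive 25 °C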
# tim23-1 inh – growth inhibitors of tim23-1 mutant yeast, primary screen, luminescence, uHTS. hit rate 1.3% among 330,000. S. cerevisiae tim23-1 growth, BacTiter-Glo luminescence, 24 h. inhibition, % at 20 µM;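 active = growth inhibition of the mutant yeast at or above 50%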;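 note: temperature-sensitive mutant grown at 25 °C; plate controls were DMSO-treated mutant yeast for no effect and medium wells lacking yeast for full effect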
# NALP3 confirm – NALP3 inhibitors retested in yeast, confirmation, luminescence, single concentration | yeast expressing human NALP3 | AID 435006, 2010 | shares compounds with NLRP3 yeast inh | inhibition, % at 10 µM | hit rate 81% among 1,300; in the data active = inhibition above about 48%
# Casp1-ASC yeast – CASP1-PYCARD signaling inhibition in yeast, confirmatory test, counterassay for NLRP3 inhibitor program, one-dose. shares compounds with NLRP3 yeast inh. yeast expressing Caspase-1-ASC, luminescence counter screen. inhibition, % at 10 µM. hit rate 66% among 1,000. AID 488784, 2010
# NALP3 retest – NALP3 inhibitors in yeast, repeat test, confirmation, luminescence, single concentration, retest; shares compounds with NLRP3 yeast inh; yeast expressing human NALP3, luminescence read-out; inhibition, % at 10 µM; hit rate 53% among 1,000; AID 488794, 2010
# * hit, by the source's call; x = not tested or not shown. Rows were chosen to be rich in hits. Some 4.1% of all compounds tested hit in one or more screens of this group. Cut-off read from the data, not from the text of the source, unless noted: active = inhibition above about 50%; inactive = the rest.
SMILES,NALP1 yeast inh,NLRP3 yeast inh,tim10-1 inh,TIM10 inh,tim23-1 inh,NALP3 confirm,Casp1-ASC yeast,NALP3 retest
Cc1ccc(NC(=O)c2ccc(=O)[nH]n2)cc1S(=O)(=O)Nc1ccc(SC(F)F)cc1,x,0.8,-3.2,9.6,8.8,x,x,x
C=CCNc1nc(Cl)nc(Nc2ccc(OCC)cc2)n1,42.9,52.5*,21.1,18.9,17.4,46.3,38.0,34.0
CC(OC(=O)c1ccc(-c2ccc(O)cc2)cc1)C(=O)NC1CCCCC1C (stereo not given),x,10.7,4.5,1.3,6.4,x,x,x
N#CCCCSc1nnc(CSc2nc3ccccc3s2)n1-c1ccccc1,6.6,14.8,29.1,19.6,16.8,x,x,x
CCOc1ccc(NC2c3ccccc3C(=O)N2Cc2ccc3c(c2)OCO3)cc1 (stereo not given),-13.3,5.4,10.1,-8.5,13.3,x,x,x
O=C(CSc1ncnc2c1oc1ccccc12)NCc1ccc(F)cc1,7.5,55.4*,7.3,-17.7,26.0,63.4*,43.1,28.7
O=C(Nc1ccc(-c2nc3cc(NC(=O)c4cccs4)ccc3o2)cc1)c1cccs1,12.3,36.5,6.0,-22.0,-13.9,x,x,x
O=C(NNC(=O)C1[C@H]2CCCC[C@@H]12)Nc1cccc2ccccc12 (stereo not given in full),0.0,6.7,10.0,19.1,16.4,x,x,x
Cc1ccccc1CN1CCSc2sccc2C1=O,10.9,58.4*,1.1,16.2,14.5,37.0,37.1,38.4
CCCCc1ccc(-c2nc(N)n[nH]2)cc1,14.4,54.2*,36.2,25.1,29.4,78.1*,94.7*,85.2*
COC(=O)c1ccc(/C=C(\C#N)c2ccccn2)cc1,0.8,62.7*,-3.4,-7.1,22.8,52.0*,46.9,49.7
COc1cc(CNC(=O)c2ccc3c(c2)S(=O)(=O)c2ccccc2C3=O)cc(OC)c1,x,9.1,5.2,-1.3,-12.6,x,x,x
CCNCCNC(=O)c1c(O)c2cccc3c2n(c1=O)CCC3,-4.4,52.8*,-6.2,19.8,25.8,74.2*,40.6,44.2
CSc1oc(-c2ccccc2)nc1S(=O)(=O)c1ccc(C)cc1,-32.3,53.4*,17.8,-8.9,8.3,68.2*,55.7*,47.8
Cc1ccc(NC(=Nc2ccc(Br)cc2)N2CCOCC2)cc1C,8.9,23.7,-146.6,-50.0,-54.4,x,x,x
CC(=O)O[C@H]1CC[C@@]2(C)C(CCC3C2CC[C@]2(C)OC(=O)CCC32)C1 (stereo not given in full),20.9,59.9*,-48.8,-47.3,-32.7,57.5*,58.7*,35.1
Cc1cc(C)nc(SC2CC(=O)N(c3ccc(C)c(C)c3)C2=O)n1 (stereo not given),7.7,23.9,21.8,18.4,18.2,x,x,x
O=S(=O)(Nc1ccc(S(=O)(=O)Nc2ccccc2)cc1)c1ccccc1,-2.3,-6.3,19.3,-4.3,5.4,x,x,x
O=C(NC(=S)NNC(=O)c1ccccc1O)c1ccc(F)cc1,-1.0,50.4*,-6.3,26.6,41.9,66.8*,46.6,52.1*
CN(CC(=O)N1CCc2ccccc2C1)c1ccccc1,29.8,55.5*,-4.5,2.2,11.8,43.5,44.6,55.4*
O=C(Nc1cc(Cl)ccc1O)c1cc(-c2ccco2)on1,8.2,50.2*,-32.6,4.8,6.2,65.7*,38.8,38.6
O=C(/C=C/c1ccccc1)Nc1cc(S(=O)(=O)N2CCOCC2)ccc1N1CCCC1,23.0,9.1,18.9,-4.7,3.4,x,x,x
Cc1ccc(-c2[nH]nc(N)c2N=Nc2cccc(Cl)c2C)cc1,9.2,x,x,x,x,x,x,x
Cn1c(C(=O)N2CCCc3ccccc32)cc2sccc21,-1.7,51.3*,21.1,30.8,44.8,64.2*,39.8,35.2
CN1CCN(CCCNC(=O)c2ccc(/C=C3\Sc4ccccc4N(Cc4ccc(F)cc4)C3=O)cc2)CC1,22.6,x,x,x,x,x,x,x
CCCCCCN(C(=O)CCCCCN1C(=O)NC(c2ccc(-c3ccccc3)cc2)C(C(=O)OCc2ccccc2)=C1C)C(C)C(=O)NCCCC (stereo not given),37.1,8.9,2.7,7.6,-3.9,x,x,x
CN1CCC(NC(=O)NC2CCCCC2)CC1,24.7,-9.7,4.7,3.9,0.3,x,x,x
Cc1ccc2c(c1)c1c(n2C)C(=O)CCC1,7.1,54.4*,-2.7,-1.0,4.3,56.0*,63.2*,52.1*

# From PubChem
